Bioassay records from PubChem.
Compounds with a hit are over-represented: about 1.9% of the library has one in this group of screens.
Giardia killer: kills Giardia lamblia. activity change, % at 7.66 µM, hits read low. Giardia lamblia trophozoite viability. hit rate 0.15% among 340,000; in the data active = activity change below about -80%; inconclusive = between about -30% and that limit;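 note: parasites exposed to compound for two days anaerobically before the ATP read; % is set by controls: 0 for no effect and ±100 for the full control effect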
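Luminescence from cellular ATP indicates surviving trophozoites (100 cells/well) following 48 hrs anaerobic compound treatment at 37 deg C; signal develops 15-30 min at room temperature.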
RXFP1 antagonist: antagonists of human relaxin receptor RXFP1 | HEK293-RXFP1, relaxin-stimulated cAMP HTRF, 30 min; stronger effect = lower value | activity change, negative = inhibition, % at 57.5 µM | hit rate 0.59% among 350,000 | AID 1259400;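 active = activity change of -60% or lower, but not beyond a set lower limit; inconclusive = change between -60% and -40%, or beyond the set limit; inactive = change above -40%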; note: % is set by controls: 0 for no effect and ±100 for the full control effect
Target sequence (Q9HBX9 whole entry, looked up): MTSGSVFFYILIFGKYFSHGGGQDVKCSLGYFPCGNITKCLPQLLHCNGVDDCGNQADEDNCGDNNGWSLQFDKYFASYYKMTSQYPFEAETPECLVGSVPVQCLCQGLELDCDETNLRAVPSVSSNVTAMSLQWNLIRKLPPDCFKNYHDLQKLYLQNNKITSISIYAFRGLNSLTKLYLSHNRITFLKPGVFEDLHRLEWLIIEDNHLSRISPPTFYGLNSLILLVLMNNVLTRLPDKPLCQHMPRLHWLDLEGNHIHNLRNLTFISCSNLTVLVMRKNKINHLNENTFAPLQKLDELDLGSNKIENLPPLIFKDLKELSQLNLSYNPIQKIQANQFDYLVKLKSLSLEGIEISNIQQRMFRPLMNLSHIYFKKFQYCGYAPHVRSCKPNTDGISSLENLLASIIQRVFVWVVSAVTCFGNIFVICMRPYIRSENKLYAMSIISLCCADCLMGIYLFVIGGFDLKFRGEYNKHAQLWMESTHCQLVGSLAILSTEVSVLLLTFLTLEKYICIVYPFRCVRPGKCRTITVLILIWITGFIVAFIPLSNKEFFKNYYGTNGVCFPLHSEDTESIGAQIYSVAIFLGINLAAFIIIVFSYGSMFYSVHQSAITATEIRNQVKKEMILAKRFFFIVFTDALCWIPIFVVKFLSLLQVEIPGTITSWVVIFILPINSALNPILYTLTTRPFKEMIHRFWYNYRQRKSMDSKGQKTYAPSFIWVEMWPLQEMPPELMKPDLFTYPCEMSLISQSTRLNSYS
BRCA1 expr up: activators of BRCA1 expression. MCF7-BRCA1-FFLuc reporter, luminescence, 48 h; response scale: scaled: vehicle 0%, 10 µM genistein 100%. Potency, µM (top dose mostly 46.1 µM), for the others: at the highest dose activation, actives largely listed as activators. hit rate 1.1% among 380,000; note: potency is the fitted concentration of half-maximal effect; nearly all actives have a fitted effect of over 80% in size
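Luminescence from a BRCA1-driven firefly luciferase in MCF7 cells was the read-out, taken 15 min after substrate addition following 48 h compound exposure at 37 °C. Data were normalized to a 10 microM genistein control and DMSO vehicle.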
IL2 activator: IL-2 activation; IL-2 activation reporter assay, cell-based qHTS; stimulated with anti-CD3/CD4/CD28 beads; in transgenic mouse T cells; activation, % (series mostly up to about 46 µM); hit rate 0.065% among 360,000; in the data active = activation above about 50%; inconclusive = mostly about 30% to 49%; note: 0% is about no effect
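Screening format: compound pinned onto unstimulated transgenic mouse T cells, 60 min incubation, then anti-CD3/anti-CD4/anti-CD28 bead stimulation for 18 hours at 37 degrees C, followed by EGFP and DsRed detection.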
NPSR antag: neuropeptide S receptor (human) antagonism, cAMP. Q6W5P4. CHO-NPSR cells, cAMP TR-FRET, antagonist mode. Potency, µM (highest dose often 38.3 µM), for inactives: top-dose activity change, negative = inhibition, most hits filed as inhibitors. hit rate 1% among 220,000; note: potency is the fitted concentration of half-maximal effect; % is set by controls: 0 for no effect and ±100 for the full control effect; nearly all actives have a fitted effect of over 50% in size
RXFP1 agonist: activates the human relaxin receptor RXFP1; HEK293T-RXFP1 cAMP TR-FRET, 30 min; response scale: percent of porcine relaxin response, buffer zero; Potency, µM (series often up to 57.5 µM), for the others: at the top dose activation, actives largely listed as activators; hit rate 0.3% among 370,000; Q9HBX9; note: potency is the fitted concentration of half-maximal effect; % is set by controls: 0 for no effect and ±100 for the full control effect; nearly all actives have a fitted effect of over 60% in size
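Agonist response is measured as cAMP accumulation in an RXFP1-transfected HEK293T line under PDE4 inhibition. Values are scaled between buffer-only and 29 nM porcine relaxin, and EC50s come from standard Hill equation fits.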
* = called active by the depositor; ? = inconclusive; nt = not tested or not shown; [ ] = dose if it differs, or a comment. Unless noted, calls come from the whole dose curve; as a rule, active = well fitted curve in the direction sought with a large enough effect; inconclusive = small, poorly fitted or top-dose-only effect, or another doubt; inactive = no such curve, though single readings can be large; an effect the other way counts as inactive or inconclusive.

SMILES	Giardia killer	RXFP1 antagonist	BRCA1 expr up	IL2 activator	NPSR antag	RXFP1 agonist
CCCN1CCN(CCNC(=O)Nc2cc(C)ccc2C)CC1	?	14	-9%	0	nt	-1%
Cc1ccc(S(=O)(=O)N2CCN(c3nc(-n4cccn4)nc4ccccc34)CC2)cc1	nt	nt	27%	nt	nt	nt
CCOC(=O)c1c(NC(=O)CSc2nc(C)cc(C)c2C#N)sc(C(C)=O)c1C	3	-9	3%	-2	?	18µM*
COc1ccc(C(=O)Cc2nnc(C)s2)c(OC)c1	13	-11	11µM*	0	2%	3%
CC(=O)Cn1cnc2c(cnn2-c2ccc(C)c(C)c2)c1=O	-8	-5	5µM*	0	nt	-3%
COc1ccc(-n2c(=O)c3ccc(C(=O)NCc4ccc(C)cc4)cc3n(CC(=O)Nc3cccc(F)c3)c2=O)cc1	nt	nt	-4%	nt	nt	32µM*
COc1ccccc1NC(=O)CSc1nnc(NC(=O)Nc2ccc(C)cc2)s1	nt	-10	nt	nt	nt	1%
COc1ccc(C(=O)/C(=C\c2ccco2)N2C=CC=CC2=C(C#N)C#N)cc1	2	-75*	-89%	0	-26%[46.1 µM]	2%
Cc1cccc(-n2c(-c3csc(C)c3)n[nH]c2=S)c1	-7	-66*	15%	-2	-21%[46.1 µM]	4%
O=C(Nc1ccc2nc(-c3ccccc3)[nH]c2c1)c1cccs1	1	-11	7.1µM*	0	-14%[46.1 µM]	1%
Cc1ccc(C)c(Nc2nc(-c3ccccc3)c3cc(Br)ccc3n2)c1	nt	-11	nt	nt	nt	4%
Cc1cccc(CN2C(=O)/C(=C\c3ccc(C(=O)NCCN4CCOCC4)cc3)Sc3ccccc32)c1	28	-87*	-39%	4	nt	2%
Cc1cc(C)cc(NC(=O)CN2CCc3cc4c(cc3C2C)OCCCO4)c1 (stereo not given)	-22	-62*	-20%	-2	nt	1%
O=C(/C=C/c1ccc(Cl)cc1)NCc1cccs1	-12	1	11µM*	-3	-2%	-1%
CCc1nnc(N/N=C/c2ccc(N3CCC(C)CC3)c([N+](=O)[O-])c2)n1N	-28	-7	-113%	-2	-4%	1%
CCC(C)NC(=O)Nc1ccc(Br)cc1 (stereo not given)	-8	-4	78%	-3	-15%	-1%
O=C(O)c1cccc(Cn2c(Cl)c(/C=N/NC(=O)c3ccccc3Cl)sc2=O)c1	4	nt	-14%	-1	-3%[46.1 µM]	0%
COc1cccc(CNC(=O)c2ccc(-c3nc(CS(=O)(=O)c4ccccc4)c(C)o3)cc2)c1	nt	-14	nt	nt	nt	-1%
O=C(CN1CCOCC1)NN=Cc1ccc([N+](=O)[O-])o1	nt	nt	-31%	1	nt	nt
CC1=N/C(=C\c2ccc3c(c2)OCO3)C(=O)N1c1ccc(C(=O)O)cc1	-19	-5	-10%	3	-25%	1%
COc1ccc(-c2cc(-c3cc(C)ccc3O)[nH]n2)cc1	-2	-100*	-53%	-1	29%	1%
COc1ccc(/C(N)=N/OC(=O)C2CCCCC2)cc1OC	-11	-17	2.8µM*	-1	nt	-3%
COc1cc(OC)c2c(c1C(CCN1CCCC(C)C1)c1ccc(N(C)C)cc1)OC(=O)CC2c1ccc(N(C)C)cc1 (stereo not given)	11	nt	nt	nt	nt	nt
Cc1cc(N2CCOCC2)nc2ccc(Cl)cc12	15	-4	7.9µM*	-1	nt	1%
O=C(/C=C/c1ccc(C(F)(F)F)cc1)OC(C(=O)NC1CC1)c1ccccc1 (stereo not given)	nt	nt	-3%	nt	nt	nt
SMILES	Giardia killer	RXFP1 antagonist	BRCA1 expr up	IL2 activator	NPSR antag	RXFP1 agonist
CC(=O)N1CCc2c(sc3c2c(=O)n(CCc2ccccc2)c(=O)n3Cc2ccc(F)cc2)C1	nt	nt	-58%	nt	nt	-1%
CCOC(=O)c1cnc2cc(C(F)(F)F)ccc2c1Nc1ccc(F)cc1F	nt	-6	nt	nt	nt	6%
CC(C)(C)C(=O)OCOC(=O)C1N2C(=O)CC2S(=O)(=O)C1(C)C (stereo not given)	nt	-13	nt	nt	nt	nt
COc1ccnc(Oc2ccc3ccccc3c2)c1C#N	-1	5	58%	1	-17%[46.1 µM]	-1%
O=[N+]([O-])c1ccccc1/C=C/C=N/N1CCCCC1	-30	-11	2.8µM*	-3	-15%	1%
CCCCOC(=O)CCCCCCCCC(=O)OCCCC	nt	-18	nt	nt	nt	nt
Cc1cccc(OCC(=O)NCCc2nc3ccccc3[nH]2)c1C	nt	-13	nt	nt	nt	4%
COc1ccccc1CNC(=O)c1cc(Sc2cccc(Cl)c2)nc2ccccc12	nt	-2	nt	nt	nt	7%
CC(=O)Nc1ccc(OCc2ccc3c(c2)OCO3)cc1	23	2	2.5µM*	-3	nt	3%
Cc1cccc(N=c2oc3cc(O)ccc3cc2C(N)=O)c1	16	-8	11µM*	-1	-13%[46.1 µM]	6%
FC(F)(F)c1nc2cc3nc4ccccc4[nH]c3cc2n1	-5	-19	30%	-4	13µM*	-1%
Cc1c(C(=O)N2CCCCC2)oc2ccc(Br)cc12	-23	-13	?	0	nt	0%
CC(=O)c1cccc(NC(=O)Cn2nc(C(F)(F)F)c3c2CCC3)c1	nt	nt	2%	nt	nt	-1%
CCOC(=O)c1sc(NC(=O)C(C)(C)C)cc1C	-13	nt	3.2µM*	-2	-7%[46.1 µM]	0%
O=C(Cc1ccccc1)Nc1cc2c(cc1Cl)OCCCO2	-6	-2	3.2µM*	-2	nt	4%
Cc1cc(/C=N/NC(=O)c2cccc([N+](=O)[O-])c2)c(C)n1-c1ccccc1	-1	-15	13µM*	2	5%	-2%
COc1cccc(/C=N/NC(=O)Cn2cnc3c2c(=O)n(C)c(=O)n3C)c1OC	5	-4	-6%	0	23%	18µM*
c1ccc(-c2nc3ccccn3c2NCc2ccc3c(c2)OCO3)cc1	-17	11	6%	-2	-15%[46.1 µM]	6%
CCNc1nc(NCC)nc(-n2cc(C(=O)c3cc(Cl)ccc3O)cn2)n1	-4	nt	-8%	nt	nt	nt
CN(C)c1ccc(N=Cc2ccnc3ccccc23)cc1	nt	nt	0%	nt	nt	nt
O/N=C(/CI)c1ccc2ccccc2c1	nt	nt	29%	nt	nt	nt
Nc1nnnn1-c1ccccc1	nt	-74*	nt	nt	nt	nt
COc1cc2c(cc1OC)CN(c1ccc3ccccc3n1)CC2	-20	-3	11µM*	0	nt	1%
CCOc1ccc(OCCn2c(=S)[nH]c3ccccc32)cc1	23	-63*	28%	0	nt	2%
